# Laboratory results taken from publication PMC5540273 (PLoS ONE, 2017).
# Tested on: EPHA3
# Conditions: concentration: 1 μM,replicates: in singlicate; n = 1
# 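Further: KINOMEscan kinase panel screen.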
row,Structure (SMILES),%Inh [%]
1,CNC(=O)c1ccccc1Nc1nc(Nc2cccc(CS(C)(=O)=O)c2)ncc1C.O=CO [GSK1520489],91.8
2,O=C(Nc1n[nH]c2cc(-c3ccco3)ccc12)C1CC1 [SB-737447],19
3,CSc1nccc(-c2c(-c3ccc(F)cc3)ncn2CCCN2CCOCC2)n1.Cl [SB-217146],0
4,COc1cccc(CNC(=O)NC2CCN(c3ccnc(Nc4cc(OC)c(OC)c(OC)c4)n3)C2)c1 (centres unmarked) [GSK1379765],0
5,Cn1cc(-c2cccc3c(N)c(C(N)=O)nnc23)cn1,24
6,Cc1ccc(Nc2ccnc(Nc3ccc4c(c3)CS(=O)(=O)C4)n2)cc1O.Cl [GW579362],78
7,CC(C(=O)NC1CCN(c2ccnc(Nc3ccc(F)cc3)n2)C1)c1ccc(Cl)cc1 (centres unmarked) [GSK1379713],0
8,COc1cc2c(Nc3ccc(NC(=O)c4ccccc4)cc3)ncnc2cc1OCCCN1CCOCC1 [GSK301329],0
9,N#Cc1cccc(C(=O)NC2CCN(c3ccnc(Nc4ccc(F)cc4)n3)C2)c1 (centres unmarked) [GSK1379708],0
10,CN1CCN(CCCNc2nccc(-c3c(-c4ccc(F)cc4)nn4cc(C(N)=O)ccc34)n2)CC1 [GW622475],31
11,O=C(Nc1cccc(C(F)(F)F)c1)c1cccc(Oc2ccc3nccn3n2)c1,11
12,COC(=O)Nc1nc2cc(Oc3ccc(NC(=O)Nc4cc(C(F)(F)F)ccc4Cl)cc3)ccc2[nH]1.Cl [GW697465],43
13,Cn1ccc2ncnc(Oc3ccc(NC(=O)Nc4ccnc(C(F)(F)F)c4)c(Cl)c3)c21,10
14,Cc1cccc2c(-c3ccncc3)c(-c3ccc(F)cc3)nn12.Cl [GW461487],0
15,COc1cccc(C2=C(Nc3cccc(Cl)c3)C(=O)NC2=O)c1 [SB-341556],0
16,OCCn1cc(-c2cnc3nnn(Cc4ccc5ncccc5c4)c3n2)cn1,0
17,CC(=O)c1c(-c2ccncc2)[nH]c(-c2ccncc2)c1C [GW493036],0
18,Cn1ccc2ncnc(Oc3ccc(NC(=O)Nc4cncc(C(F)(F)F)c4)c(Cl)c3)c21,92.5
19,O=c1[nH]cc(-c2ccc(O)cc2)c2sc(-c3ccncc3)cc12 [GSK1033723],0

row,Structure (SMILES),%Inh [%]
1,COC(=O)c1cccc(NC(=O)NC2CCN(c3ccnc(NCc4ccc(F)cc4)n3)CC2)c1 [GSK1379860],0
2,Cn1ccc2ncnc(Oc3ccc(NC(=O)Nc4cccc(C(F)(F)F)c4)c(F)c3)c21,58
3,Cl.c1ccc(Oc2ccc(Nc3ccnc4cc(-c5ccc(CN6CCNCC6)o5)ccc34)cc2)nc1 [GW567142],16
4,CS(=O)(=O)c1cccc(CNc2nc(Nc3ccc4c(c3)[C@@H]3C[C@@H]4CNC3=O)ncc2C(F)(F)F)c1,6
5,C[C@@H](Oc1cc(-n2cnc3ccc(-c4ccncc4)cc32)sc1C(N)=O)c1ccccc1Cl [GSK483724],0
6,CCOC(=O)N1CCC(n2cnc(-c3ccc(F)cc3)c2-c2ccnc(N)n2)CC1 [SB-219952],14
7,Cn1ccc2ncnc(Oc3ccc(NC(=O)Nc4cc(C(C)(C)C)on4)c(Cl)c3)c21,93.4
8,Cc1n[nH]c2cc(Nc3ccnc(Nc4cccc(CN5CCOCC5)c4)n3)ccc12 [GW682569],25
9,NC(=O)c1ccc(-c2cc3ncnc(SCC(=O)O)c3s2)cc1,0
10,Cc1ccc(CC(=O)N2CCc3cc(-c4cn(C)c5ncnc(N)c45)ccc32)cc1 [GSK2634758],0
11,COc1ccc(Nc2nccc(N3CCC(NC(=O)c4cccc(C#N)c4)C3)n2)cc1 (centres unmarked) [GSK1379730],0
12,Cn1ccc2ncnc(Oc3ccc(NC(=O)Nc4cccc(C(F)(F)F)c4)c(Cl)c3)c21,97.6
13,O=C(Nc1ccccc1)c1cccc(Oc2ccc3nccn3n2)c1,0
14,Cn1ccc2ncnc(Oc3ccc(NC(=O)Nc4cnn(C(C)(C)C)c4)c(Cl)c3)c21,54
15,CCn1c(-c2nonc2N)nc2cncc(CNC3CCNCC3)c21.Cl [SB-747651],0
16,COc1cc2nccc(Nc3ccc(Oc4ccccc4)cc3)c2cc1OC.Cl [GI261656],0
17,Cl.Cl.NC[C@H](CC1CCCCC1)NC(=O)c1ccc(-c2ccnc3[nH]ccc23)s1 [GSK1581428],17
18,Cc1cccc(-c2nc(Nc3ccncc3)c3sccc3n2)n1 [GW869641],26

# Tested on: EPHA4
# Conditions: concentration: 1 μM,replicates: in singlicate; n = 1
row,Structure (SMILES),%Inh [%]
1,CNC(=O)c1ccccc1Nc1nc(Nc2cccc(CS(C)(=O)=O)c2)ncc1C.O=CO [GSK1520489],88
2,O=C(Nc1n[nH]c2cc(-c3ccco3)ccc12)C1CC1 [SB-737447],0
3,CSc1nccc(-c2c(-c3ccc(F)cc3)ncn2CCCN2CCOCC2)n1.Cl [SB-217146],7
4,COc1cccc(CNC(=O)NC2CCN(c3ccnc(Nc4cc(OC)c(OC)c(OC)c4)n3)C2)c1 (centres unmarked) [GSK1379765],3
5,Cn1cc(-c2cccc3c(N)c(C(N)=O)nnc23)cn1,0
6,Cc1ccc(Nc2ccnc(Nc3ccc4c(c3)CS(=O)(=O)C4)n2)cc1O.Cl [GW579362],53
7,CC(C(=O)NC1CCN(c2ccnc(Nc3ccc(F)cc3)n2)C1)c1ccc(Cl)cc1 (centres unmarked) [GSK1379713],0
8,COc1cc2c(Nc3ccc(NC(=O)c4ccccc4)cc3)ncnc2cc1OCCCN1CCOCC1 [GSK301329],7
9,N#Cc1cccc(C(=O)NC2CCN(c3ccnc(Nc4ccc(F)cc4)n3)C2)c1 (centres unmarked) [GSK1379708],0
10,CN1CCN(CCCNc2nccc(-c3c(-c4ccc(F)cc4)nn4cc(C(N)=O)ccc34)n2)CC1 [GW622475],0
11,O=C(Nc1cccc(C(F)(F)F)c1)c1cccc(Oc2ccc3nccn3n2)c1,17
12,COC(=O)Nc1nc2cc(Oc3ccc(NC(=O)Nc4cc(C(F)(F)F)ccc4Cl)cc3)ccc2[nH]1.Cl [GW697465],92
13,Cn1ccc2ncnc(Oc3ccc(NC(=O)Nc4ccnc(C(F)(F)F)c4)c(Cl)c3)c21,29
14,Cc1cccc2c(-c3ccncc3)c(-c3ccc(F)cc3)nn12.Cl [GW461487],0
15,COc1cccc(C2=C(Nc3cccc(Cl)c3)C(=O)NC2=O)c1 [SB-341556],23
16,OCCn1cc(-c2cnc3nnn(Cc4ccc5ncccc5c4)c3n2)cn1,0
17,CC(=O)c1c(-c2ccncc2)[nH]c(-c2ccncc2)c1C [GW493036],0
18,Cn1ccc2ncnc(Oc3ccc(NC(=O)Nc4cncc(C(F)(F)F)c4)c(Cl)c3)c21,57
19,O=c1[nH]cc(-c2ccc(O)cc2)c2sc(-c3ccncc3)cc12 [GSK1033723],10

row,Structure (SMILES),%Inh [%]
1,COC(=O)c1cccc(NC(=O)NC2CCN(c3ccnc(NCc4ccc(F)cc4)n3)CC2)c1 [GSK1379860],6
2,Cn1ccc2ncnc(Oc3ccc(NC(=O)Nc4cccc(C(F)(F)F)c4)c(F)c3)c21,85
3,Cl.c1ccc(Oc2ccc(Nc3ccnc4cc(-c5ccc(CN6CCNCC6)o5)ccc34)cc2)nc1 [GW567142],0
4,CS(=O)(=O)c1cccc(CNc2nc(Nc3ccc4c(c3)[C@@H]3C[C@@H]4CNC3=O)ncc2C(F)(F)F)c1,2
5,C[C@@H](Oc1cc(-n2cnc3ccc(-c4ccncc4)cc32)sc1C(N)=O)c1ccccc1Cl [GSK483724],2
6,CCOC(=O)N1CCC(n2cnc(-c3ccc(F)cc3)c2-c2ccnc(N)n2)CC1 [SB-219952],9
7,Cn1ccc2ncnc(Oc3ccc(NC(=O)Nc4cc(C(C)(C)C)on4)c(Cl)c3)c21,68
8,Cc1n[nH]c2cc(Nc3ccnc(Nc4cccc(CN5CCOCC5)c4)n3)ccc12 [GW682569],17
9,NC(=O)c1ccc(-c2cc3ncnc(SCC(=O)O)c3s2)cc1,17
10,Cc1ccc(CC(=O)N2CCc3cc(-c4cn(C)c5ncnc(N)c45)ccc32)cc1 [GSK2634758],0
11,COc1ccc(Nc2nccc(N3CCC(NC(=O)c4cccc(C#N)c4)C3)n2)cc1 (centres unmarked) [GSK1379730],0
12,Cn1ccc2ncnc(Oc3ccc(NC(=O)Nc4cccc(C(F)(F)F)c4)c(Cl)c3)c21,88
13,O=C(Nc1ccccc1)c1cccc(Oc2ccc3nccn3n2)c1,4
14,Cn1ccc2ncnc(Oc3ccc(NC(=O)Nc4cnn(C(C)(C)C)c4)c(Cl)c3)c21,23
15,CCn1c(-c2nonc2N)nc2cncc(CNC3CCNCC3)c21.Cl [SB-747651],9
16,COc1cc2nccc(Nc3ccc(Oc4ccccc4)cc3)c2cc1OC.Cl [GI261656],0
17,Cl.Cl.NC[C@H](CC1CCCCC1)NC(=O)c1ccc(-c2ccnc3[nH]ccc23)s1 [GSK1581428],5
18,Cc1cccc(-c2nc(Nc3ccncc3)c3sccc3n2)n1 [GW869641],8
